Screening results: PubChem BioAssay, National Center for Advancing Translational Sciences (NCATS)
Pf growth 96h: inhibits malaria parasite growth, 96 h; Potency, µM (doses to about 28.7 µM), for inactives: at the highest dose activity change, negative = inhibition, usual class: inhibitors; 320,000 compounds, 6.9% hits; P. falciparum luciferase reporter growth, 96 h; further: potency means the concentration at half of the fitted maximal effect; on the % scale 0 is the no-effect control and ±100 the full control effect
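Compounds incubated with erythrocytes infected by luciferase-expressing P. falciparum (2% hematocrit, 0.05% parasitemia final) for 96 hours, 37 C in 5% CO2. Growth inhibition scored as decreased luciferase luminescence.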
Cycloheximide cs: counter-screen for Shiga toxin inhibitors: cycloheximide protein synthesis inhibition; 300,000 compounds, 12% hits; cell reporter, cycloheximide protein synthesis inhibition counterscreen; max response, %; in the data active means max response mostly above about 13%, no sharp cut-off; inactive means mostly below about 14%; further: read at 38.3 µM for the half of the compounds with a filed dose; 0% is about no effect
Pf growth 48h: inhibits P. falciparum growth in the first generation, 48 h; P. falciparum luciferase growth in erythrocytes, 48 h; 310,000 compounds, 5.9% hits; Potency, µM (doses to about 28.7 µM), without a hit: top-dose activity change, negative = inhibition, hits mostly inhibitors; AID 504832; further: potency means the concentration at half of the fitted maximal effect; on the % scale 0 is the no-effect control and ±100 the full control effect
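Read-out is firefly luciferase luminescence from an integrated reporter in P. falciparum, so falling signal marks reduced parasite growth. Infected erythrocytes were at 2% hematocrit and 0.1% parasitemia (final) in Albumax-supplemented RPMI 1640.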
NS1 function inh: influenza NS1 inhibition. 270,000 compounds, 0.4% hits. AID 2326. Potency, µM (titrated, usually from 46.1 µM), without a hit: at the top dose activity, positive = more growth; calls by dose curve; further: potency means the concentration at half of the fitted maximal effect; actives are rising curves; nearly all actives have a fitted effect of over 50% in size
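Growth recovery, yeast-based: influenza A NS1 expressed in S. cerevisiae causes slow growth, and suppressors are detected by OD600. The parent strain without NS1 is used as positive control.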
Shiga inhibitor: blocks Shiga toxin action in Vero cells; Vero cells, Shiga toxin protein synthesis inhibition reporter; inhibition, % at 38.7 µM; 290,000 compounds, 9.2% hits; AID 2315; in the data active means inhibition mostly above about 28%, no sharp cut-off; inactive means mostly below about 43%; further: 0% is about no effect
The depositor's hits bear a star; [ ] = remark or other dose. Hits are enriched below; roughly 21% of the tested compounds scored in any of these assays. Unless noted, the call rests on the fitted dose curve; in most records, active means well fitted inhibition curve with a large enough effect; inconclusive means small, poorly fitted or top-dose-only effect, or another doubt; inactive means no such curve, though single readings can be large or run the other way.

Cc1ccc(C23CC4CC(CC(C(=O)NC(C)C)(C4)C2)C3)cc1 was read as Pf growth 96h 9.28µM*, Cycloheximide cs 2.0, Pf growth 48h -16.7%, NS1 function inh -16.9% and Shiga inhibitor 1.5.
Screening COc1cc(C(=O)N[C@H](C(=O)Nc2nnc(C3CC3)s2)C(C)C)cc(OC)c1OC returned Pf growth 96h inconclusive, Cycloheximide cs -1.5, Pf growth 48h inconclusive, NS1 function inh 4.3% and Shiga inhibitor 22.1.
For Cc1ccc(CNC(=O)Cn2ccc3cc(S(=O)(=O)N4CCCCCC4)ccc32)cc1 the results were Pf growth 96h inconclusive, Cycloheximide cs -1.8, Pf growth 48h inconclusive, NS1 function inh 17.4% and Shiga inhibitor -2.4.
Screening COc1ccc(CC(=O)Oc2ccc(C(C)(C)C)cc2)cc1S(=O)(=O)N1CCOCC1 returned Pf growth 96h 14.9% and Pf growth 48h -1.0%.
COc1ccc(C(=O)N/N=C(\C)CC(=O)NC2CCCCC2)c(OC)c1 was read as Pf growth 96h -7.6%, Cycloheximide cs 10.9, Pf growth 48h 10.4%, NS1 function inh 10.4% and Shiga inhibitor 16.7.
CC(=O)N1CCC(Nc2ccc(C)cc2)CC1 was read as Pf growth 96h inconclusive, Cycloheximide cs -8.9, NS1 function inh -2.0% and Shiga inhibitor -15.3.
`CCN1CCN(Cc2ccc(OCc3ccccc3)cc2)CC1` gave Pf growth 96h inconclusive, Cycloheximide cs 50.1*, Pf growth 48h 119.3%, NS1 function inh -29.1% and Shiga inhibitor active.
For COc1cc(-c2cc(C(=O)Nc3ccc(N4CCOCC4)cc3)c3ccccc3n2)cc(OC)c1OC the results were Pf growth 96h 5.86µM*, Cycloheximide cs 0.6, Pf growth 48h 10.4µM*, NS1 function inh 6.6% and Shiga inhibitor -3.3.
Screening Cc1nnsc1NC(=O)OCc1ccc(C(F)(F)F)cc1 returned Pf growth 96h 42.3%, Cycloheximide cs -2.7, Pf growth 48h 36.9%, NS1 function inh -27.4% and Shiga inhibitor -7.2.
Screening O=C(c1ccccc1F)N(Cc1ccc2c(c1)OCO2)Cc1cc2cc3c(cc2n2nnnc12)OCO3 returned Pf growth 96h 12.6%, Cycloheximide cs 10.2, Pf growth 48h inconclusive, NS1 function inh 24.2% and Shiga inhibitor -26.1.
COc1ccc(CN2C(=O)/C(=C/c3ccncc3)SC2=S)cc1 was read as Pf growth 96h inconclusive, Cycloheximide cs -7.2, Pf growth 48h 9.5%, NS1 function inh -23.2% and Shiga inhibitor -12.0.
Cc1ccsc1C(=O)N(c1nc2ccccc2s1)c1c(C)cccc1C was read as Pf growth 96h 8.28µM*, Cycloheximide cs -1.4, Pf growth 48h 11.7µM*, NS1 function inh 6.7% and Shiga inhibitor -14.1.
For COc1ccccc1/C=N/N1C(=O)C(CC(=O)Nc2ccc([N+](=O)[O-])cc2OC)SC1=Nc1cccc(C)c1C (stereo not given) the results were Pf growth 96h inconclusive, Cycloheximide cs -2.3, Pf growth 48h 3.7µM*, NS1 function inh 7.7% and Shiga inhibitor -3.0.
Screening CC12CNCC(C)(CN(C(c3ccccc3)c3ccccc3)C1)C2 returned Pf growth 96h inconclusive, Cycloheximide cs 2.8, Pf growth 48h inconclusive, NS1 function inh inconclusive and Shiga inhibitor -5.1.
CCOc1ccc(C(=O)NCCn2cc(SCC(=O)Nc3cc(C)on3)c3ccccc32)cc1 was read as Cycloheximide cs 14.9*, Pf growth 48h inconclusive, NS1 function inh -24.9% and Shiga inhibitor 18.2.
`CCOC(=O)c1ccc(NC(=O)c2ccc(NS(C)(=O)=O)cc2)cc1` gave Pf growth 96h -1.7%, Cycloheximide cs 11.7, Pf growth 48h inconclusive, NS1 function inh -4.7% and Shiga inhibitor 15.4.
Cc1ccc2nc(=O)c(NNc3ccccc3)cnc2c1 was read as Pf growth 96h 219.2%, Cycloheximide cs 23.0*, Pf growth 48h 186.0%, NS1 function inh 5.8% and Shiga inhibitor 20.7.
For CN1C(=O)N(C)C(=O)C2(Cc3ccccc3N3CCCC32)C1=O (stereo not given) the results were Pf growth 96h 0.2%, Cycloheximide cs -0.3, Pf growth 48h -0.4%, NS1 function inh 6.4% and Shiga inhibitor 4.2.
For Cc1cc(C)n(-c2ccc(NC(=O)C3CCN(Cc4cc(C)c(C)o4)CC3)cc2)n1 the results were Pf growth 96h -1.6%, Cycloheximide cs -1.1, Pf growth 48h inconclusive, NS1 function inh 3.1% and Shiga inhibitor -4.8.
Cc1cnc(NC(=O)CSc2nc3ccccc3s2)s1 was read as Pf growth 96h 204.6%, Cycloheximide cs 14.6, NS1 function inh -49.6% and Shiga inhibitor -0.4.
O=C(c1ccccc1)c1nc2c(n1O)CCCCC2 was read as Pf growth 96h -12.8%, Cycloheximide cs 32.0*, Pf growth 48h 122.2% and Shiga inhibitor 44.0*.
For O=C(Cn1c(=O)c(=O)n(Cc2ccccc2)c2ccc(Cl)cc21)Nc1ccc(F)cc1F the results were Pf growth 96h inconclusive, Cycloheximide cs -1.8, Pf growth 48h -35.8%[5.75 µM], NS1 function inh 1.5% and Shiga inhibitor -9.9.
Screening CC(=O)Nc1ccc(OCCC[n+]2ccccc2)cc1 returned Pf growth 96h 30.0%, Cycloheximide cs -1.7, Pf growth 48h -4.0%, NS1 function inh 1.1% and Shiga inhibitor -10.0.
Screening COCCCNC(=O)c1sc2ncn(CC(=O)Nc3ccc(C)c(Cl)c3)c(=O)c2c1C returned Pf growth 96h 3.2%, Cycloheximide cs -2.1, Pf growth 48h 2.6% and Shiga inhibitor 17.7.
For Cc1ccc2nc(SCc3ccc([N+](=O)[O-])cc3)[nH]c2c1 the results were Pf growth 96h 1.3%, Cycloheximide cs 40.4*, Pf growth 48h inconclusive, NS1 function inh -25.3% and Shiga inhibitor 73.2*.
CCC1CCCCN1C(=O)CSc1nnc(-c2ccc(OC)cc2)o1 (stereo not given) was read as Pf growth 96h inconclusive, Cycloheximide cs 1.4, Pf growth 48h inconclusive, NS1 function inh -50.2% and Shiga inhibitor -13.7.
For COc1cc2c(cc1OC)C(=O)N1[C@H]3c4cc(Cl)ccc4OC[C@@H]3[C@H](c3ccccc3)[C@]1(C)C(=O)N2 the results were Pf growth 96h 9.28µM* and Pf growth 48h 14.7µM*.
For O=c1[nH]c(=O)n(Cc2ccco2)c(O)c1C=NC1CC1 the results were Pf growth 96h 22.6%, Cycloheximide cs -4.6, Pf growth 48h 5.9%, NS1 function inh 3.0% and Shiga inhibitor 12.7.
For CSc1ccccc1OCc1cc(C(=O)N2CCCC2c2nonc2C)no1 (stereo not given) the results were Pf growth 96h 4.6%, Cycloheximide cs 47.9*, Pf growth 48h 23.3%, NS1 function inh -18.2% and Shiga inhibitor 91.1*.
For COc1ccc(/C=C(\C#N)C(=O)OCC(=O)N2CC(C)OC(C)C2)cc1 (stereo not given) the results were Pf growth 96h 42.2%, Cycloheximide cs -2.0, Pf growth 48h inconclusive, NS1 function inh -1.0% and Shiga inhibitor -7.0.
CC1(NC(=O)Cc2csc(-c3cccc(Cl)c3)n2)CCS(=O)(=O)C1 (stereo not given) was read as Pf growth 96h -24.9% and Pf growth 48h 2.3%.
`OCC1(CCOc2ccccc2)CCN(Cc2ccc3c(c2)OCCO3)CC1` gave Pf growth 96h 11.7µM*, Cycloheximide cs 0.8, Pf growth 48h -9.8%, NS1 function inh -4.9% and Shiga inhibitor -42.5.
